Results filed as inconclusive are left out. A call without a number means that no potency is given here. Calls of active or inactive are those of the source. Calls come from the whole dose curve; as a rule, active = well fitted cell-killing curve with a large enough effect; inconclusive = small, poorly fitted or top-dose-only effect; inactive = no such curve, though single readings can be large or run the other way.

40 molecules from PubChem BioAssay (NCATS) can be followed below.
Potency is the fitted concentration of half-maximal effect.

The test can be described thus: qHTS of pediatric cancer cell lines to identify multiple opportunities for drug repurposing: Primary screen for SK-N-SH cells (AID 1347098). Note: nearly all actives have a fitted effect of over 65% in size. Particulars: SK-N-SH viability, CellTiter-Glo luminescence, 48 h; series mostly up to 57 µM. The source says:
Drug repurposing or repositioning has been offered as a strategy for drug development in oncology programs. This approach has special potential for childhood cancers and other rare or orphan diseases, where the expected return on new drug development has been a disincentive to pharmaceuticals.
In this project we exploit the poly-pharmacology of drugs to discover new indications via phenotypic screening of a panel of 19 well-characterized cell lines derived from solid tumors seen in children and adolescents. The goal is to identify approved drugs with previously unrecognized anticancer properties that has the potential to reveal new mechanisms and biological processes involved in carcinogenesis or drug resistance. We employed a titration-based paradigm (quantitative high-throughput screening or qHTS), where all compounds were tested at multiple concentrations for their effect on cell viability. Concentration-response curves (CRCs) were derived directly from the primary screen, and both potency and efficacy values were used to identify compounds with robust bioactivity profiles. We screened the NIH Chemical Genomics Center (NCGC) Pharmaceutical Collection (NPC) and Mechanism Interrogation Plate (MIPE) small molecule collections of approved and investigational compounds against these cell lines; and measured metabolically active cells after 48 hours of compound treatment as a proxy for cell viability.
Assay Submitter: Nathalia J. Martinez, National Center for Advancing Translational Sciences, National Institutes of Health, Rockville, MD, USA; email: natalia.martinez@nih.gov
[1] Shen, M et al. Quantitative high-throughput phenotypic screening of pediatric cancer cell lines identifies multiple opportunities for drug repurposing. Oncotarget 2017 Dec 19;9(4):4758-4772. PMID 29435139.
The cells were obtained from University of North Carolina (UNC), Pediatric Preclinical Testing Program (PPT), and Coriell Institute (CI).
qHTS cell viability assay:
Cells were assayed in growth media at a density of 500-1,000 cells/well. Five microliters of cells were dispensed into 1,536-well, white, solid-bottom, TC-treated plates (Greiner Bio One) using a multidrop dispenser and incubated at 37 degrees C, 5% CO2, under a humidified atmosphere for 5 hours. Twenty-three nanoliters of compounds and controls (neutral control DMSO or positive control bortezomib at final concentration of 2.3 µM) were subsequently transferred by Kalypsys pintool. For primary screens, the MIPE collection was tested at 11-point dilutions (final concentrations range from 0.78 nM to 46 µM) and the NPC collection at 8-point dilutions (final concentrations range from 0.59 nM to 46 µM). Compounds tested in follow-up screens were assayed at 11-point dilutions. Cells were incubated for 48 hours, followed by addition of 3 µL of CellTiter-Glo (Promega). After a 15 min incubation at room temperature, samples were analyzed for luminescence intensity using a ViewLux High-throughput CCD imager equipped with clear filters.
For orientation: Quantitative high-throughput screening tests each substance at several concentrations.
Regarding `COc1cc(O)c(C(=O)c2ccccc2)cc1S(=O)(=O)O`, the Potency result was “inactive”.

`C[N+]1(C)CCC(=C(c2ccccc2)c2ccccc2)CC1`: the Potency entry is “inactive”.

Take `OC[C@H]1O[C@@H]2O[C@H]3[C@H](O)[C@@H](O)[C@@H](O[C@H]4[C@H](O)[C@@H](O)[C@@H](O[C@H]5[C@H](O)[C@@H](O)[C@@H](O[C@H]6[C@H](O)[C@@H](O)[C@@H](O[C@H]7[C@H](O)[C@@H](O)[C@@H](O[C@H]8[C@H](O)[C@@H](O)[C@@H](O[C@H]1[C@H](O)[C@H]2O)O[C@@H]8CO)O[C@@H]7CO)O[C@@H]6CO)O[C@@H]5CO)O[C@@H]4CO)O[C@@H]3CO`: the Potency result was “inactive”.

For `CC(=C(CCOC(=O)C(C)C)SSC(CCOC(=O)C(C)C)=C(C)N(C=O)Cc1cnc(C)nc1N)N(C=O)Cc1cnc(C)nc1N`, the Potency result is “inactive”.

Take `COc1ccc2c(c1)c1c3n2CCN(C)C3=NCC1`: the Potency entry was “inactive”.

On to `O=C(NCCc1c[nH]c2ccccc12)c1cccnc1`, for which the Potency entry is “inactive”.

Take `COC(=O)C(c1ccccc1Cl)N1CCc2sccc2C1` (stereo not given): the Potency result was “inactive”.

Regarding `NS(=O)(=O)c1ccc(Cl)c(S(N)(=O)=O)c1`, the Potency result is “inactive”.

Consider `Cc1c(-c2ccccc2)oc2c(C(=O)OCCN3CCCCC3)cccc2c1=O`, for which the Potency result was “inactive”.

As to `N#C/C(=C1\SCC(c2ccccc2Cl)S1)n1ccnc1` (stereo not given), the Potency entry was “inactive”.

As for `Oc1c(Cl)cc(Cl)c(Cl)c1Cc1c(O)c(Cl)cc(Cl)c1Cl`, the Potency was 12.2 µM (active).

With `CCN1/C(=C/C=C/c2sc3ccccc3[n+]2CC)Sc2ccccc21`, the Potency was 1.89 µM (active).

As to `CC(=O)NC(=O)c1ccccc1O`, the Potency entry was “inactive”.

For `CC(=O)Nc1ccc(CC(=O)O)cc1`, the Potency entry is “inactive”.

Take `Cc1c[nH]c2ccccc12`: the Potency entry was “inactive”.

Take `CNCCc1ccccn1`: the Potency entry was “inactive”.

As to `CCN(CC)CCOC(=O)C(Cc1cccc2ccccc12)CC1CCCO1` (stereo not given), the Potency entry was “inactive”.

For the molecule `Cc1cc(NS(=O)(=O)c2ccc(N)cc2)nc(C)n1`, the Potency result is “inactive”.

As to `CCCCCCCCCCCCCCCC(=O)O`, the Potency result was “inactive”.

As to `CC(C)n1c(/C=C/[C@@H](O)C[C@@H](O)CC(=O)O)c(-c2ccc(F)cc2)c2ccccc21`, the Potency was 3.44 µM (active).

Consider `CCOC(=O)c1ccc(N)cc1`, for which the Potency result was “inactive”.

Turning to `CCNC(=O)/C=C/c1cccc(Br)c1`, the Potency result is “inactive”.

As to `Clc1cccc(C(c2ccc3nc[nH]c3c2)n2ccnc2)c1` (stereo not given), the Potency entry was “inactive”.

As for `O=S(=O)(O)c1ccc(O)cc1`, the Potency entry was “inactive”.

As to `OCc1ccccn1`, the Potency result was “inactive”.

On to `CCNC(=O)NCc1cccc(Cl)c1`, for which the Potency result was “inactive”.

For the molecule `COc1cc(C(=O)NCc2ccc(OCCN(C)C)cc2)cc(OC)c1OC`, the Potency entry was “inactive”.

Turning to `CC(=O)NO`, the Potency entry is “inactive”.

As for `O=C(NC1CCN(CCc2c[nH]c3ccccc23)CC1)c1ccccc1`, the Potency result was “inactive”.

Turning to `CN1CCN(c2c(F)cc3c(=O)c(C(=O)O)cn4c3c2SCC4)CC1`, the Potency entry was “inactive”.

As for `CCCCCCCCOc1ccc(C(=O)c2ccccc2)c(O)c1`, the Potency result was “inactive”.

As for `Cn1c(=O)c2[nH]c(Br)nc2n(C)c1=O`, the Potency result was “inactive”.

Take `OCCOCCN1CCN(C2=Nc3ccccc3Sc3ccccc32)CC1`: the Potency result was “inactive”.

Turning to `CN1CCN(C2=Nc3ccccc3Sc3ccc(Cl)cc32)CC1`, the Potency result is “inactive”.

Take `CCCN(CCC)S(=O)(=O)c1ccc(C(=O)O)cc1`: the Potency entry is “inactive”.

Turning to `Cc1cc(C)cc(OCC2CNC(=O)O2)c1` (stereo not given), the Potency entry was “inactive”.

Regarding `CC(C)(C)CC(C)(C)c1ccc(O)c(-n2nc3ccccc3n2)c1`, the Potency result is “inactive”.

As for `CC(=O)Nc1ccc(OC(=O)c2ccccc2OC(C)=O)cc1`, the Potency result was “inactive”.

`CN1CCC[C@@H]1CCO[C@](C)(c1ccccc1)c1ccc(Cl)cc1`: the Potency is 15.4 µM (active).

As for `O=C1[C@H](CC[C@H](O)c2ccc(F)cc2)[C@@H](c2ccc(O)cc2)N1c1ccc(F)cc1`, the Potency entry was “inactive”.
